Screening data deposited in PubChem by National Center for Advancing Translational Sciences (NCATS).
Shiga inhibitor: A qHTS for Small Molecule Inhibitors of Shiga Toxin. Vero cells, Shiga toxin protein synthesis inhibition reporter. inhibition, % at 38.7 µM. 290,000 tested, 9.2% active. AID 2315, 2010; in the data active = inhibition mostly above about 28%, no sharp cut-off; inactive = mostly below about 43%
Pf growth 96h: Primary qHTS for delayed death inhibitors of the malarial parasite plastid, 96 hour incubation; Potency, µM (highest dose often 28.7 µM), most hits filed as inhibitors; 320,000 tested, 6.9% active; P. falciparum luciferase reporter growth, 96 h
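P. falciparum expressing integrated firefly luciferase grown in erythrocytes (2% hematocrit, 0.05% parasitemia final) with compounds for 96 hours at 37 C, 5% CO2. Growth inhibition read as loss of luminescence after adding luciferase detection reagent.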
HCV inh: qHTS Assay for Inhibitors of Hepatitis C Virus (HCV); Huh7.5.1 HCVcc-Cre infection, luciferase reporter, 44 h; Potency, µM (doses to about 41.8 µM), actives largely listed as inhibitors; 340,000 tested, 3.4% active
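Reporter virus HCVcc-Cre (~0.5 moi) infects cells exposed to compound; seeding density 1,000 cells/well with 4 h settling beforehand. Luminescence, 15 sec read, taken 44 h post-infection following a 15 min RT substrate incubation.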
AMA1-RON2 inh: qHTS for Inhibitors of AMA1-RON; Towards Development of Antimalarial Drug Lead: Primary Screen; Plasmodium falciparum AMA1 (3D7) - RON2 peptide interaction; AlphaScreen AMA1-biotinylated RON2 peptide binding; Potency, µM (highest dose often 58.2 µM), usual class: inhibitors; 360,000 tested, 0.2% active; AID 720542, 2013; also: nearly all actives have a fitted effect of over 45% in size
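AMA1 (3D7) with his tag at 25 nM final met compounds first, then biotinylated RON2 peptide at 25 nM; detection used donor plus acceptor beads, 10 µg/mL apiece, read by AlphaScreen after 30 min at room temperature.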
Pf growth 48h: Primary qHTS for delayed death inhibitors of the malarial parasite plastid, 48 hour incubation; P. falciparum luciferase growth in erythrocytes, 48 h; Potency, µM (top dose mostly 28.7 µM), actives largely listed as inhibitors; 310,000 tested, 5.9% active
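Firefly luciferase activity from engineered P. falciparum reports growth; inhibitors lower the luminescent signal. Cultures contained 2% hematocrit erythrocytes at 0.1% final parasitemia.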
CHX counter: Cycloheximide Counterscreen for Small Molecule Inhibitors of Shiga Toxin. cell reporter, cycloheximide protein synthesis inhibition counterscreen. max response, %. 300,000 tested, 12% active; in the data active = max response mostly above about 13%, no sharp cut-off; inactive = mostly below about 14%; also: read at 38.3 µM for the half of the compounds with a filed dose
Each line names hits and unclear results; the compound was inactive in the other large screens; ! = not active in a repeat. A selection: hits, their analogues and other compounds. The true share with any hit is near 21%. Unless noted, calls follow the shape of the dose curve; as a rule, active = well fitted curve in the direction sought with a large enough effect; inconclusive = small, poorly fitted or top-dose-only effect, or another doubt; inactive = no such curve, though single readings can be large; an effect the other way counts as inactive or inconclusive.

CSCCC(=O)Nc1nc(-c2ccccn2)cs1	Pf growth 96h inconclusive, Pf growth 48h inconclusive, CHX counter 21
O=c1cc(CNc2cc(Cl)ccc2Cl)nc2sccn12	CHX counter 29
O=C(/C=C/c1ccncc1)c1ccc2c(c1)OCCO2	Pf growth 96h inconclusive, CHX counter 19.9
CN(C(=O)CSc1nc2ccccc2c(=O)n1-c1ccccc1Cl)C1CCS(=O)(=O)C1 (stereo not drawn)	none (no result: Shiga inhibitor, Pf growth 96h, Pf growth 48h, CHX counter)
CSc1ccc(/C=C/C(=O)c2ccc(NC(=O)Cc3ccccc3)cc2)cc1	Pf growth 96h inconclusive, HCV inh inconclusive
c1ccc(C2COC(c3cccs3)=N2)cc1 (stereo not drawn)	CHX counter 23
CCCN(CCC)S(=O)(=O)c1ccc(NC(=O)COc2ccccc2)cc1	Pf growth 96h 9.3µM (no result: Pf growth 48h)
N#Cc1ccc(CSc2nnc(NC(=O)CCc3nc4ccccc4c(=O)[nH]3)s2)cc1	Pf growth 48h inconclusive (no result: Shiga inhibitor, CHX counter)
O=C(N/N=C/c1ccccn1)c1cc(C2CC2)[nH]n1	Shiga inhibitor 111, CHX counter 38
COc1ccccc1N1CCN(C(=O)c2cc3cc(F)ccc3[nH]2)CC1	Pf growth 96h inconclusive, Pf growth 48h inconclusive
CCc1ccc(C(=O)COC(=O)[C@@H](NC(N)=O)[C@@H](C)CC)cc1	Shiga inhibitor 77, CHX counter 22
O=C(c1cc2cc(F)ccc2[nH]1)N1CCN(C(=O)c2ccco2)CC1	Pf growth 96h inconclusive, Pf growth 48h inconclusive
CS(=O)(=O)N1CCCC(C(=O)Nc2ccccc2)C1 (stereo not drawn)	none (no result: Shiga inhibitor)
COc1ccc(-c2nc3ccc(C)cn3c2CC2CCCCC2)cc1OC	none (no result: Shiga inhibitor, Pf growth 96h, HCV inh, Pf growth 48h, CHX counter)
CC(=O)O[C@H]1[C@H](O)[C@H](Oc2c(O)c(C)c3c4c2[C@@H](C)CC[C@@H]4[C@@H](C)C[C@H]3C=C(C)C)O[C@@H](C)[C@H]1O	none (no result: Shiga inhibitor, Pf growth 96h, Pf growth 48h, CHX counter)
CC1=Nc2cc(C(=O)NCCCOC(C)C)ccc2Sc2ccccc21	Pf growth 96h inconclusive, Pf growth 48h inconclusive
Cc1c(C(=O)N2CCN(c3ccccc3)CC2)oc2c(Cl)cccc12	Pf growth 96h inconclusive, HCV inh inconclusive, Pf growth 48h inconclusive (no result: Shiga inhibitor, CHX counter)
Cc1cc(-c2ccc(C(C)C)c(S(=O)(=O)Nc3cc(C)on3)c2)on1	Pf growth 96h 13.1µM
O=[N+]([O-])c1ccc(-[n+]2ccc3ccccc3c2)c([N+](=O)[O-])c1	Pf growth 96h inconclusive, HCV inh inconclusive, Pf growth 48h inconclusive (no result: Shiga inhibitor, CHX counter)
Oc1ccc2c(ccc3[nH]cnc32)c1	Shiga inhibitor 51, Pf growth 48h inconclusive, CHX counter 28
CCCc1nc2ccc(C(=O)OC)cn2c1Cc1ccc(C)cc1	none (no result: Shiga inhibitor, Pf growth 96h, HCV inh, Pf growth 48h, CHX counter)
COc1ccc(CC(=O)Nc2ccc3c(C(F)(F)F)cc(=O)oc3c2)cc1OC	HCV inh inconclusive, Pf growth 48h inconclusive
COCCN1C=C2C(=O)C(C)(OC(=O)CCC(=O)OC)C(=O)C(Br)=C2C=C1c1ccc(OC)cc1 (stereo not drawn)	none (no result: Shiga inhibitor, Pf growth 96h, Pf growth 48h, CHX counter)
CC(C)=CCN1CCN(Cc2c[nH]c3ccccc23)CC1CCO (stereo not drawn)	Pf growth 96h 2.94µM
CCN1C(=O)C2(C(C#N)=C(N)Oc3cc(C)oc(=O)c32)c2ccccc21 (stereo not drawn)	none
CCOc1ccc(CC(=O)Nc2ccc(-c3ccc4nnc(C)n4n3)cc2)cc1	none
Cc1nc(C(F)(F)F)ccc1C(=O)Nc1ccc(C(F)(F)F)cn1	none
Cc1ccc(NC(=O)C2C3C=CC4(O3)C2C(=O)N(CCCN2CCCCC2)C4C(=O)NC2CCCCC2)cc1C (stereo not drawn)	none
Cc1ccc(S(=O)(=O)NC(=O)C2(C)CCN2C(=O)c2ccc(C(F)(F)F)nc2C)cc1 (stereo not drawn)	none (no result: Shiga inhibitor, Pf growth 96h, HCV inh, Pf growth 48h, CHX counter)
O=C(OCc1cn([C@@H]2CN(Cc3cccs3)[C@@H](c3ccccc3)C[C@H]2O)nn1)c1ccccc1	none (no result: Shiga inhibitor, Pf growth 96h, HCV inh, Pf growth 48h, CHX counter)
CCc1cc(C(=O)NCC2CCCO2)sc1C (stereo not drawn)	Shiga inhibitor 43, CHX counter 31
Cc1cccc(NC(=O)COC(=O)CCc2c[nH]c3ccccc23)c1	none (no result: Shiga inhibitor, CHX counter)
COc1cc(/C=C/C(=O)c2c(O)ccc3c(C)cc(=O)oc23)ccc1O	Pf growth 96h inconclusive, Pf growth 48h inconclusive
C/C(=N\NC(=O)CSc1nc2ccccc2s1)c1ccco1	Shiga inhibitor 48, CHX counter 17
COc1ccc(S(=O)(=O)N2CCCCC2)cc1NC(=O)C1COc2ccccc2O1 (stereo not drawn)	HCV inh inconclusive, Pf growth 48h inconclusive (no result: Shiga inhibitor, CHX counter)
COc1ccc(OCCCC(=O)OC(C)C(=O)Nc2cccc(C(C)=O)c2)cc1 (stereo not drawn)	AMA1-RON2 inh inconclusive, CHX counter 15
O=C(COc1ccc(Cl)cc1)N1CCCC1	Shiga inhibitor 37, CHX counter 12
O=C(NN1C(=O)c2ccccc2C1=O)c1ccc2c(c1)C(=O)N(CC1CCCO1)C2=O (stereo not drawn)	Shiga inhibitor 44, CHX counter 19
NS(=O)(=O)c1cccc(NC(=O)c2cc(=O)c3ccccc3o2)c1	none
O=C(Nc1ccc2c(c1)OCO2)c1cc(C2CCCCN2C(=O)CCCc2ccccc2)on1 (stereo not drawn)	none (no result: Shiga inhibitor, Pf growth 96h, HCV inh, Pf growth 48h, CHX counter)
Cc1cc(N/C=C/C(=O)c2cccs2)ccc1F	Shiga inhibitor 96.6, CHX counter 29.4
COc1ccc(OC)c(CN2CCN(CC(=O)Nc3ccccc3C(=O)NC3CC3)CC2)c1	Pf growth 96h inconclusive (no result: Shiga inhibitor, CHX counter)
Cc1ccc(C(=O)NCCc2nnc3ccc(NCCCN4CCOCC4)nn23)cc1	none
c1ccc(-n2ncc3c(NCCN4CCOCC4)ncnc32)cc1	Shiga inhibitor 72, Pf growth 96h 12µM, CHX counter 22
CCn1nc(C)c(CNC(=O)c2cc(COc3ccccc3SC)on2)c1C	HCV inh 13µM, Pf growth 48h inconclusive, CHX counter 25
COc1ccc(C)cc1N(C(=O)c1ccc(F)cc1)c1nc2ccccc2s1	Pf growth 96h inconclusive, HCV inh inconclusive, Pf growth 48h inconclusive
CCOc1ccc(NC(=O)N2CCC(NC(=O)C(Cc3ccccc3OC)NC(C)=O)CC2)cc1 (stereo not drawn)	none
COc1ccc(-c2ccc(OC)c([C@H]3[C@@H]4C=CCC[C@@]4(C)C(=O)N3Cc3ccccc3)c2)cc1OC	Pf growth 96h 12µM, AMA1-RON2 inh inconclusive, Pf growth 48h 8.3µM
COc1cc2c(cc1OC)/C(=C/C(=O)c1ccc(F)cc1)NCC2	Pf growth 96h 11.7µM, HCV inh inconclusive, Pf growth 48h inconclusive
COC(C(=O)C(O)C(C)O)C1Cc2cc3cc(OC4CC(OC5CC(O)C(O)C(C)O5)C(O)C(C)O4)c(C)c(O)c3c(O)c2C(=O)C1OC1CC(OC2CC(OC3CC(O)C(OC)C(C)O3)C(O)C(C)O2)C(O)C(C)O1 (stereo not drawn)	HCV inh 1µM (no result: Shiga inhibitor, Pf growth 96h, Pf growth 48h, CHX counter)
NC(=S)NN=C1c2ccccc2-c2ccccc21	HCV inh 6.3µM, Pf growth 48h inconclusive
